In PubChem BioAssay (NCI):
The panel holds about 83,000 compounds, 20% with a hit somewhere; the sample as a whole holds those more often.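 Note: values are percent growth. 100 is the growth of untreated cells, values between 100 and 0 indicate rising inhibition; between -100 and 0 indicates cell death.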 Values without a mark were called inactive. The source made the active and inactive calls. The calls were made as follows: active = growth percent below 10; inactive = the rest.

Assays:
Assay in all cases: NCI-60 one-dose screen, 48 h (100 = growth as untreated, 0 = no growth, -100 = all killed)
Details in all cases: 10 µM unless noted
[1] = tested on: NCI-H23 lung
[2] = tested on: NCI-H226 lung
[3] = tested on: NCI-H322M lung
[4] = tested on: HOP-62 NSCLC
[5] = tested on: NCI-H460 lung
[6] = tested on: HOP-92 NSCLC
[7] = tested on: NCI-H522 lung
[8] = tested on: A549/ATCC NSCLC
[9] = tested on: 786-0 renal
[10] = tested on: COLO 205 colon
[11] = tested on: DU-145 prostate
[12] = tested on: K-562 leukemia
[13] = tested on: MALME-3M melanoma
[14] = tested on: MDA-MB-231 breast
[15] = tested on: RXF 393 renal
[16] = tested on: SF-268 CNS
[17] = tested on: SF-295 CNS
[18] = tested on: SF-539 CNS
[19] = tested on: UACC-257 melanoma
[20] = tested on: M14 melanoma

Compound	growth [1]	growth [2]	growth [3]	growth [4]	growth [5]	growth [6]	growth [7]	growth [8]	growth [9]	growth [10]	growth [11]	growth [12]	growth [13]	growth [14]	growth [15]	growth [16]	growth [17]	growth [18]	growth [19]	growth [20]
CC(C)C[C@@H](NC(=O)[C@@H](Cc1ccccc1)NC(=O)c1cnccn1)B1Oc2ccc(C[C@H](NC(=O)[C@H](Cc3ccc4c(c3)OB([C@@H](CC(C)C)NC(=O)[C@@H](Cc3ccccc3)NC(=O)c3cnccn3)O4)NC(=O)[C@@H](N)CC3CCC4OB([C@@H](CC(C)C)NC(=O)[C@@H](CC5CCCCC5)NC(=O)C5CNCCN5)OC4C3)C(=O)NCCCC[C@@H]3NC(=O)[C@@H](Cc4ccccc4)NC(=O)[C@H](CC(=O)O)NC(=O)CNC(=O)[C@H](CCCNC(=N)N)NC3=O)cc2O1 (stereo not given in full)	-41.3% (active)	-50.2% (active)	-8.33% (active)	-43.2% (active)	-54.8% (active)	-74.1% (active)	-43.4% (active)	-49.5% (active)	-12.6% (active)	-72.6% (active)	-44.8% (active)	-0.546% (active)	-20.3% (active)	-7.69% (active)	-89.2% (active)	-52.7% (active)	-68.6% (active)	-37.6% (active)	-11.7% (active)	0.189% (active)
COc1cc(-c2ccc3c(c2)NC(=O)/C3=C\c2ccc[nH]2)ccc1O	12.1%	39.6%	30.3%	27.8%	7.55% (active)	57.8%	6.78% (active)	20.7%	14.8%	25.2%	17.8%	5.55% (active)	66.4%	66.4%	17.8%	31.1%	-19.6% (active)	0.982% (active)	39.3%	34.1%
Cc1cc(C)nc(SC2=C(Nc3ccc(C)c(Cl)c3)C(=O)N(Cc3ccccc3)C2=O)n1	62.4% [30 µM]	74.5% [30 µM]	82% [30 µM]	86.9% [30 µM]	52.4% [30 µM]	-4.65% [30 µM] (active)	73.8% [30 µM]	41.2% [30 µM]	68.6% [30 µM]	81.2% [30 µM]	87.8% [30 µM]	32.5% [30 µM]	66.4% [30 µM]	39.1% [30 µM]	51.4% [30 µM]	64.6% [30 µM]	-3.52% [30 µM] (active)	85.8% [30 µM]	67.4% [30 µM]	64% [30 µM]
CCN(CC)S(=O)(=O)c1ccc(OC)c(NC(=O)c2[nH]c(C)c3c2CCCCC3=O)c1	46.9%	50%	44%	31.5%	53.4%	38.3%	26.9%	45.2%	41.5%	35.6%	72.8%	30%	60.6%	43%	38.9%	68.4%	34.1%	36.1%	39.6%	42.3%
COc1ccc2c(c1)c(-c1nonc1-c1cn(C)c3ccccc13)cn2C	27.9%	27.3%	42.2%	33.1%	16.3%	47.8%	9.96% (active)	30.3%	44.2%	17.7%	14.7%	10.5%	51.9%	28.4%	-9.91% (active)	63%	32%	-9.13% (active)	66.5%	24.4%
Cn1c(NCCc2ccc(O)c(O)c2)nc2c1c(=O)n(Cc1ccc(Br)cc1)c(=O)n2C	86.4%	84.1%	87.8%	108%	94.3%	61.1%	-26.6% (active)	83.9%	82%	50.5%	78.9%	81%	81.4%	69.2%	81%	68.4%	98%	79.1%	88.5%	96.5%
